# From PubChem
# VP16 counter – inhibits Gal4-VP16 luciferase reporter, ROR gamma counter-screen. Drosophila S2 Gal4-VP16 UAS-luciferase, luminescence, 20 h. Potency, µM (titrated, usually from 53.6 µM), hits mostly inhibitors. 310,000 tested, 3.5% active. AID 2546;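 further: Gal4-VP16 expression switched on by copper sulfate through the metallothionein promoter; nearly all actives have a fitted effect of over 50% in size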
# RORg inh – ROR gamma (mouse) transcription inhibition; P51450; Potency, µM (highest dose often 53.6 µM), hits mostly inhibitors; 310,000 tested, 5.4% active; AID 2551; Drosophila S2 Gal4-RORgamma UAS-luciferase reporter, 20 h; further: nearly all actives have a fitted effect of over 60% in size
# Target sequence (P51450 whole entry, looked up, the tested form may be a part): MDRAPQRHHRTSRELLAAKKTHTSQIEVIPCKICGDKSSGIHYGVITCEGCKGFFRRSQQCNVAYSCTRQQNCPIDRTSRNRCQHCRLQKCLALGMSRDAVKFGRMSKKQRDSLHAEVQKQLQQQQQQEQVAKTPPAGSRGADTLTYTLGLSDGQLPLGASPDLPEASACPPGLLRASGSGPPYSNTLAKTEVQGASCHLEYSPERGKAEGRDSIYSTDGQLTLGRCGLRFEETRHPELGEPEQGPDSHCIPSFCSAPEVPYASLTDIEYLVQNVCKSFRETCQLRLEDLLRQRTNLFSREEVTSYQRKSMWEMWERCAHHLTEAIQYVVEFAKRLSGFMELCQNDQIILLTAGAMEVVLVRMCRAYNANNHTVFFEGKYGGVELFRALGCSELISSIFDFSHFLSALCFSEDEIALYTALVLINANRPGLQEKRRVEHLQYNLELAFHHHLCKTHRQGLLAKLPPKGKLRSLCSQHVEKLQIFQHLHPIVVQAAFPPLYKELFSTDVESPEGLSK
#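 Luminescence from a UAS-regulated Photinus luciferase reporter in stably transfected Drosophila Schneider cells is measured; decreased signal marks ROR gamma inhibition. Fusion expression is induced by 700 uM copper sulfate for 20 hr.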
# SW480 rereplic – inducers of DNA re-replication in SW480 colon cancer cells | 340,000 tested, 1.8% active | Potency, µM (top dose mostly 46.1 µM), hits mostly activators | AID 624297 | SW480 DNA re-replication, Hoechst DNA content imaging, 48 h; further: nearly all actives have a fitted effect of over 55% in size
#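 Quantitative HTS format with DMSO vehicle controls; 48 hr drug incubation at 37 C, then 40 min Hoechst staining and scanning imager measurement at 405 nm excitation.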
# IL-1B inflam inh – blocks inflammasome-driven IL-1 beta release. AID 743279. 360,000 tested, 4.7% active. activity change, % at 57.5 µM. THP-1 LPS/ATP IL-1B secretion, AlphaLISA, 16 h; active compounds read low; in the data active means activity change below about -50%; inconclusive means mostly about -30% to -49%
#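 Secreted IL-1B measured by AlphaLISA bead assay after 16 h compound exposure of THP-1 cells; compounds (final up to 57.5 uM) added 1 h before LPS (250 ng/mL) and ATP (1.25 mM) stimulation; lower signal means less secretion.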
# MCF10A rereplic – induces DNA re-replication in MCF 10a normal breast cells; MCF 10A DNA re-replication, Hoechst nuclear intensity, 48 h; Potency, µM (doses to about 46.1 µM), actives largely listed as activators; 350,000 tested, 2.9% active; further: nearly all actives have a fitted effect of over 50% in size
# Hits are given with their value; - = inactive; ? = inconclusive; . = no result given; [ ] = another dose, or the depositor's remark. Shown are actives, neighbours in structure and some others; about 11% of the full set was active somewhere. Unless noted, the call rests on the fitted dose curve; in most records, active means well fitted curve in the direction sought with a large enough effect; inconclusive means small, poorly fitted or top-dose-only effect, or another doubt; inactive means no such curve, though single readings can be large; an effect the other way counts as inactive or inconclusive.
SMILES,VP16 counter,RORg inh,SW480 rereplic,IL-1B inflam inh,MCF10A rereplic
COC(=O)c1c(NC(=S)NC(=O)c2ccco2)sc2c1CCCC2,?,2.5µM,-,-,-
N#CCCn1c(=O)c(CCc2ccccc2)nc2cnc(Nc3ccccc3)nc21,-,-,.,.,.
CC12CCC3c4ccccc4CCC3(CO1)C2 (stereo unspecified),.,.,.,-,.
O=C(Nc1ccccc1)Nc1ccc2nnsc2c1,-,?,-,-95.1,-
Cc1ccccc1NC1=C(Cl)C(=O)N(C2CCCCC2)C1=O,?,-,-,-93,?
C/C=C/C1=Cc2ccccc2C(C(C(=O)OC)C(=O)OC)N1C(=O)OC (stereo unspecified),-,-,.,.,.
CC(=O)c1ccc(NC(=O)/C(Cl)=C/c2ccccc2)cc1,?,-,-,-62.5,-
Cc1ccc(OCC(=O)N/N=C\c2cccs2)c([N+](=O)[O-])c1,?,?,-,-,-
O=C(NCCc1ccccc1)C1Cc2c(-c3ccccc3)ccnc2O1 (stereo unspecified),.,.,.,-,.
Cc1ccnc(NC(=O)C2CCC(CNc3c(N4CCCC4)c(=O)c3=O)CC2)c1 (stereo unspecified),-,-,-,-67,?
Cc1ccc(NCC(=O)N/N=C\C(Br)=C\c2ccccc2)cc1,?,?,-,-98,-
O=C(c1cccc(Cl)c1)N(Cc1ccco1)C1CCS(=O)(=O)C1 (stereo unspecified),-,-,-,-,-
COC(=O)[C@@H]1CCCN1C(=O)[C@@H](C)CO,-[10 µM],-[10 µM],.,.,.
CNC(=S)N/N=C(\C)c1ccc(N2CCOCC2)cc1,?,7.94µM,-,-,?
N#Cc1cnc2cc(-c3ccccc3)nn2c1N,-,-,-,-,-
COc1ccc(O)c(/C=N/NC(=O)CCC(=O)Nc2ccc(C)cc2)c1,-,6.3µM,?,-,-
Cc1ccc(C(C)C)c(OCC(O)CNC2CCCC2)c1 (stereo unspecified),-,?,-,-51,-
CCOC(=O)CCc1c(C)c2ccc3c(c2oc1=O)CN(CCCO)CO3,-,-,?,-,7.3µM
CN1CCC(OC2c3ccccc3CCc3ccccc32)CC1,.,.,.,-,.
CCCCCOC(=O)c1ccc(NC(=O)c2ccco2)cc1,-,-,-,-,?
COc1cccc(CNC(=O)c2cc(C3CC3)nc3c2cnn3C(C)C)c1,.,.,-,-53,-
COc1ccccc1C(=O)Nc1ccncc1,-,?,-,?,-
CCc1ccccc1NC(=O)Cn1nnc(C(=O)NCc2cccc(OC)c2)c1N,-,-,?,-,7.31µM
O=[N+]([O-])c1ccc(CN2CCC(Cc3ccccc3)CC2)cc1,-,?,-,-,-
Cc1[nH]c(=O)[nH]c1C(=O)CCCCC(=O)OCC(=O)Nc1ccccn1,-,-,-,-114.3,-
SMILES,VP16 counter,RORg inh,SW480 rereplic,IL-1B inflam inh,MCF10A rereplic
O=C(Nc1ncc(Cc2ccccc2Cl)s1)c1ccc([N+](=O)[O-])cc1,2.8µM,2µM,-,-,?
CC(C)CC(=O)c1c(O)c(C=O)c(O)c2c1O[C@@]1(C)[C@@H](C2)C[C@H]2C[C@@H]1C2(C)C,.,.,-,-,-
CN(C)CCNc1ncnc2c1sc1nc(N3CCCC3)c3c(c12)CC(C)(C)OC3,-,-,?,-82,?
Cc1cc(NC(=S)NC(=O)/C=C/c2ccc(S(=O)(=O)N3CCOCC3)cc2)ccc1Br,-,7.08µM,?,-87.8,-
Cn1nccc1-c1cc(Cl)cc(Cl)c1O,32µM,?,-,.,-
Cc1ccccc1NC(=S)N(CCN(C)C)C(C)c1ccccn1 (stereo unspecified),-,?,-,-,-
Cc1ccc(C(=O)O/N=C(\N)c2cccc([N+](=O)[O-])c2)cc1,-,-,-,-,-
COCCn1c(C)cc(C(=O)COC(=O)c2cccc(O)c2)c1C,0.63µM,0.35µM,-,-,-
CCC(C)[C@H](NC(=O)[C@@H]1CSC2c3ccccc3C(=O)N21)C(=O)NCc1ccco1 (stereo partly specified),-,-,-,-,-
O=C(CNC(=O)c1ccc(Br)cc1)N/N=C/c1ccc[nH]1,-,-,-,-,?
C=C(C)COc1ccc(-c2[nH]ncc2Oc2ccccc2OC)c(O)c1,?,11µM,-,-62,-
COc1ccc(C(C(=O)NC2CCCCC2)N(C(=O)Cc2c[nH]c3ccccc23)c2ccccc2C)cc1OC (stereo unspecified),-,-[10 µM],-,-61,-
O=c1cnc2cnc(Nc3ccccc3)nc2n1C1CC1,-,?,.,.,.
CC12CCC(=O)N1C(C(=O)Oc1cccc(F)c1)CS2 (stereo unspecified),.,.,.,-,.
COc1ccc(-n2ncc3c(=O)n(CC(=O)NC(C)C)cnc32)cc1,-,-,-,-,0.92µM
Cc1ccc(O)c(-c2cc(-c3cccc(F)c3)n[nH]2)c1,?,?,?,-,26µM
O=C(NC1=NCCS1)c1cc(-c2ccc(F)cc2)nc2ccccc12,11µM,10µM,-,-73,-
CCC(C)NC(=O)c1ccc(C2SCC(=O)N2Cc2ccccc2)cc1 (stereo unspecified),-,-,-,-,-
O=C(/C=C/c1c(C(=O)O)[nH]c2cc(Cl)cc(Cl)c12)Nc1ccccc1,-,-,.,.,.
Cn1cnnc1SCC(=O)N1c2ccccc2-c2c(ssc2=S)C1(C)C,-,-,.,.,.
